Compound activity: PubChem BioAssay, several laboratories
GLD-1 RNA inh – GLD-1-TGE RNA interaction inhibition (C. elegans) | purified GLD-1 + fluorescein TGE RNA, fluorescence polarization | 320,000 compounds, 0.44% hits | Q17339 | inhibition, % at 5.96 µM;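 active means percent inhibition above a per-plate cutoff, the plate mean of test compounds plus 3 SD, cut at about 30% in these data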
Bcl-xL primary – Bcl-xL (human) inhibition | Q07817 | GST-Bcl-xL / FITC-Bim BH3 peptide fluorescence polarization | inhibition, % at 10.9 µM | 320,000 compounds, 0.7% hits | AID 2129;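 active means inhibition above the mean of all tested compounds plus 3 SD, cutoff set per campaign, cut at about 30% in these data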;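 further: inhibitors lower millipolarization by displacing the labeled peptide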
Target sequence (Q07817 whole entry, looked up): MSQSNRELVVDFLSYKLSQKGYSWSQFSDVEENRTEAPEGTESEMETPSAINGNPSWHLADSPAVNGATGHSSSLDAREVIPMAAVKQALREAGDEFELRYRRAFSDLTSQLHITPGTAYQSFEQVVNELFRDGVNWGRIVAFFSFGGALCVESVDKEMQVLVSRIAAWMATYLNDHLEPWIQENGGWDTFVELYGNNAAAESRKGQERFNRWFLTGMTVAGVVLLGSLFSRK
Mcl-1 Bim block – inhibitors of Bim-Mcl-1 interaction, human; AID 1009; Bead-based flow cytometry, Bim peptide-Mcl-1 binding; inhibition, % at 10 µM; 190,000 compounds, 0.1% hits; in the data active means inhibition above about 40%
Target sequence (Q07820 whole entry, looked up): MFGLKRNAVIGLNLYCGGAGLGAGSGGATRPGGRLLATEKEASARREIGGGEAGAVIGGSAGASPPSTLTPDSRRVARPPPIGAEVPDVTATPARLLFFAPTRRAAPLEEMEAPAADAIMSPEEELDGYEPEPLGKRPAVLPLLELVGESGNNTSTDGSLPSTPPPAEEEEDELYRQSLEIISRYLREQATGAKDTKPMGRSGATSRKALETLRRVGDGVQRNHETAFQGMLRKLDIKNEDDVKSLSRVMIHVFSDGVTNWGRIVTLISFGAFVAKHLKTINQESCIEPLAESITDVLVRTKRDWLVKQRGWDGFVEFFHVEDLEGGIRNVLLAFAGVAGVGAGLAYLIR
Mcl1 Bid PPI – disrupts binding of human Mcl-1 to Bid peptide | Q07820 | TR-FRET Mcl-1/Bid-Dy647 peptide binding, 1536-well | inhibition, % at 21.7 µM | 220,000 compounds, 0.97% hits | AID 1021;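 active means compounds that cut the binding signal by more than half at the single screening dose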;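 further: His-tagged Mcl-1 with europium anti-His antibody binding Bid BH3 peptide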
MCL1 BIM primary – disrupts human MCL1 binding to BIM-BH3 peptide | AID 2057 | Q07820 | inhibition, % at 10.9 µM | 320,000 compounds, 0.68% hits | GST-MCL1 / FITC-Bim-BH3 fluorescence polarization;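 active means inhibition above the mean inhibition of all tested compounds plus 3 SD, set per campaign, cut at about 40% in these data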;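 further: higher means more loss of mP so more displacement of Bim peptide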
Mcl1 Noxa PPI – Mcl-1/Noxa interaction inhibition; 220,000 compounds, 1.5% hits; inhibition, % at 21.7 µM; TR-FRET Mcl-1/Noxa peptide binding, 2 h; Q07820;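 active means compounds that cut the protein-peptide binding signal by more than 50% relative to plate controls in a single-dose test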;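 further: His-tagged Mcl-1 with rhodamine Noxa BH3 peptide and terbium anti-His antibody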
Bcl-xL conf – Bcl-xL (human) inhibition, MCL1 counter-screen confirmation; shares compounds with MCL1 BIM primary; 1,700 compounds, 54% hits; inhibition, % at 10.9 µM; AID 2166; GST-Bcl-xL / FITC-Bim BH3 peptide FP binding;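 active means inhibition above a cutoff equal to the mean inhibition of all tested compounds plus 3 SD, cut at about 30% in these data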
MCL1 BIM confirm – confirmation of human MCL1 and BIM-BH3 interaction inhibitors; GST-MCL1 / FITC-Bim-BH3 fluorescence polarization; shares compounds with MCL1 BIM primary; 1,700 compounds, 61% hits; inhibition, % at 10.9 µM;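 active means inhibition above the average of all tested compounds plus 3 SD, cut at about 40% in these data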
Each line names hits and unclear results; the compound was inactive in the other large screens (follow-up assays come after a bar, where shown). Compounds with a hit are over-represented: about 2.3% of the library has one in this group of screens.

COc1cccc(C(=O)/C=C/Nc2cccc(O)c2)c1	Bcl-xL primary 86, MCL1 BIM primary 94 | Bcl-xL conf inactive | MCL1 BIM confirm inactive
COc1cc(C)c(CN2CCN(C(C)C(=O)NC(C)c3ccccc3)CC2)cc1OC (stereo unspecified)	none (no result: Mcl-1 Bim block, Mcl1 Bid PPI, Mcl1 Noxa PPI)
O=C1N=c2ccccc2=C1c1c(O)n(-c2cccc(F)c2)[nH]c1=O	Mcl1 Bid PPI 73, Mcl1 Noxa PPI 102
CCN(CC)C(=O)c1sc2nc(N3CCOCC3)c3c(c2c1N)CCCC3	Mcl1 Noxa PPI 59
O=C(c1cnn2c(C(F)(F)F)cc(-c3cccs3)nc12)N1CCOCC1	Mcl1 Bid PPI 69
CN1CCc2c(sc(NC(=O)c3ccco3)c2C(N)=O)C1	none (no result: Mcl-1 Bim block, Mcl1 Bid PPI, Mcl1 Noxa PPI)
CCCNC(=O)C1CCN(c2cc(-c3ccccc3)nc3ncnn23)CC1	Mcl1 Noxa PPI 69.5
COc1cn(-c2ccccc2)nc1C(=O)Nc1ccc(C)cc1Cl	none (no result: Mcl-1 Bim block, Mcl1 Bid PPI, Mcl1 Noxa PPI)
COc1cc(C(=O)Nc2ccc(N3CCCS3(=O)=O)cc2)c([N+](=O)[O-])cc1OC	none (no result: Mcl-1 Bim block, Mcl1 Bid PPI, Mcl1 Noxa PPI)
O=C(Nc1cc2c(oc1=O)CCCC2=O)c1ccc(Cl)cc1	Mcl1 Noxa PPI 57
CC(=O)Nc1nc2cc3c(cc2s1)OCO3	none
CC(=O)Nc1nc2n(n1)C(c1ccc(F)cc1)C=C(c1ccccc1)N2 (stereo unspecified)	GLD-1 RNA inh 37.0, Bcl-xL primary 52.1, MCL1 BIM primary 46.8
O=c1[nH]c(CSc2ncnc3sc(-c4ccccc4)cc23)nc2ccccc12	Mcl1 Bid PPI 60.6 (no result: Mcl-1 Bim block)
COc1cc([N+](=O)[O-])ccc1NC(=O)COC(=O)c1ccc(NC(N)=O)cc1	Mcl1 Bid PPI 61.2, Mcl1 Noxa PPI 72.3 (no result: Mcl-1 Bim block)
COc1ccc(-n2c(O)c(/C=N/NS(=O)(=O)c3cc(C)ccc3C)c3ccccc3c2=O)cc1OC	Bcl-xL primary 54
O=C(OCC(=O)N1CCCC1=O)C1COc2ccccc2O1 (stereo unspecified)	Mcl1 Noxa PPI 58
CC1=CC(c2ccccc2)n2nc(NC(=O)CCC(=O)O)nc2N1 (stereo unspecified)	none (no result: Mcl-1 Bim block)
O=C(O)c1cc(-c2ccco2)nn1-c1cccc(Cl)c1	Bcl-xL primary 31, MCL1 BIM primary 82, Mcl1 Noxa PPI 69 | Bcl-xL conf inactive | MCL1 BIM confirm inactive
CN1C(=O)N(CC(=O)Nc2nccs2)C(=O)C12CCCCC2	none (no result: Mcl-1 Bim block, Mcl1 Bid PPI, Mcl1 Noxa PPI)
Cc1cc(C(=O)O)ccc1-c1ccc(/C=C2\NC(=O)N(Cc3ccccc3Cl)C2=O)o1	Mcl1 Noxa PPI 61
Cc1ccc(C)c(NC(=O)CN(C)C(=O)c2cc(C3CC3)nn2-c2ccccc2)c1	none (no result: Bcl-xL primary, Mcl-1 Bim block, Mcl1 Bid PPI, MCL1 BIM primary, Mcl1 Noxa PPI)
CN(C)Cc1c(O)ccc2c1O/C(=C\C=C\c1ccccc1)C2=O	Bcl-xL primary 78, MCL1 BIM primary 76 (no result: Mcl-1 Bim block) | Bcl-xL conf 85 | MCL1 BIM confirm 91
CC1CCc2sc(C(=O)Nc3ccc(N4CCOCC4)cc3)cc2C1 (stereo unspecified)	Mcl1 Noxa PPI 52
O=C(NC(=S)Nc1ccc(S(=O)(=O)Nc2nccs2)cc1)c1ccc(Br)o1	none
CCN1CCc2c(sc(N)c2C(N)=O)C1	Bcl-xL primary 61, MCL1 BIM primary 64 | Bcl-xL conf inactive | MCL1 BIM confirm inactive
Cc1cc2nc3c(=O)[nH]c(=O)[nH]c3nc2c([N+](=O)[O-])c1N	Mcl1 Noxa PPI 71.4 (no result: GLD-1 RNA inh, Bcl-xL primary, MCL1 BIM primary)
COc1ccccc1CNC(=O)Cn1nnnc1CN(C)C(C)C	none (no result: Mcl-1 Bim block, Mcl1 Bid PPI, Mcl1 Noxa PPI)
CN1CCc2c(sc(N)c2C(N)=O)C1	Bcl-xL primary 60, MCL1 BIM primary 65 | Bcl-xL conf inactive | MCL1 BIM confirm inactive
COc1ccccc1C1C=C(c2ccc(Cl)cc2)Nc2nc(NS(C)(=O)=O)nn21 (stereo unspecified)	GLD-1 RNA inh 71, Bcl-xL primary 66, MCL1 BIM primary 71 | Bcl-xL conf 46 | MCL1 BIM confirm 59
O=S(=O)(Nc1ccc2c(c1)OCCO2)c1cccc2nsnc12	Mcl1 Bid PPI 61
CCOC(=O)[C@H]1[C@H]2COc3ccc(C)cc3[C@@H]2N2C(=O)CN(Cc3ccc(Cl)cc3)C(=O)[C@@]12C	none (no result: Mcl-1 Bim block, Mcl1 Bid PPI, Mcl1 Noxa PPI)
CC1CCCN(Cc2c(O)ccc3c2O/C(=C\c2ccco2)C3=O)C1 (stereo unspecified)	GLD-1 RNA inh 95, Bcl-xL primary 123, MCL1 BIM primary 152, Mcl1 Noxa PPI 58 | Bcl-xL conf 119 | MCL1 BIM confirm 133
Cc1cc2ccccn2c1C(=O)c1ccc([N+](=O)[O-])cc1[N+](=O)[O-]	none (no result: Mcl-1 Bim block, Mcl1 Bid PPI, Mcl1 Noxa PPI)
O=C(CN1C(=O)NC(Cc2ccccc2)C1=O)Nc1ccc(F)c(Cl)c1 (stereo unspecified)	none (no result: Mcl-1 Bim block, Mcl1 Bid PPI, Mcl1 Noxa PPI)
Cc1cccc(N2CSC3=C(C#N)C(c4ccc(C)o4)CC(=O)N3C2)c1 (stereo unspecified)	Mcl1 Bid PPI 71, MCL1 BIM primary 54, Mcl1 Noxa PPI 107 | Bcl-xL conf inactive | MCL1 BIM confirm inactive
CCC(CC)C(=O)Oc1c(Sc2ccccc2[N+](=O)[O-])c(C)nn1C(C)(C)C	Mcl1 Bid PPI 91
CCCCC1=CC2=C(c3ccco3)C(=O)C(C)(OC(=O)c3ccc(OC)cc3)C(=O)C2=CN1CC(C)C (stereo unspecified)	none (no result: Mcl-1 Bim block)
CC(=O)Nc1ccc(NC(=O)CSc2nnc(-c3ccco3)o2)cc1	none
Cc1ccc(Oc2c(CO)c(-c3ccccc3)nn2C)cc1	MCL1 BIM primary 48 | Bcl-xL conf inactive | MCL1 BIM confirm inactive
CCOc1ccc(S(=O)(=O)N2CCN(C(=O)CN3C(=O)NC(C)(C)C3=O)CC2)cc1	none (no result: Mcl-1 Bim block, Mcl1 Bid PPI, Mcl1 Noxa PPI)
CCN(CC)C(=O)CSc1ncnc2c(-c3cccs3)nsc12	Bcl-xL primary 35, MCL1 BIM primary 64 | Bcl-xL conf inactive | MCL1 BIM confirm inactive
Cc1cc(OCC(=O)OCC(=O)N2CC(C)CC(C)C2)ccc1Cl (stereo unspecified)	none (no result: Mcl-1 Bim block, Mcl1 Bid PPI, Mcl1 Noxa PPI)
O=C(CCC(=O)c1cccs1)NCc1cccc(C(F)(F)F)c1	none (no result: Mcl-1 Bim block, Mcl1 Bid PPI, Mcl1 Noxa PPI)
C=CCn1c(CSc2ccccc2[N+](=O)[O-])n[nH]c1=S	MCL1 BIM primary 46 (no result: Mcl-1 Bim block, Mcl1 Bid PPI, Mcl1 Noxa PPI) | Bcl-xL conf inactive | MCL1 BIM confirm 46
Cc1ccccc1OCCNC(=O)CNC(=O)c1ccccc1O	Mcl1 Bid PPI 82 (no result: Mcl1 Noxa PPI)
CCOC(=O)C[C@H]1c2ccc(C(F)(F)F)cc2S(=O)(=O)N1c1cccc(OC)c1	MCL1 BIM primary 41 (no result: Mcl-1 Bim block, Mcl1 Bid PPI, Mcl1 Noxa PPI) | Bcl-xL conf inactive | MCL1 BIM confirm 43
COc1cc(C2C(C#N)=C(N)Oc3cc(C)oc(=O)c32)cc2c1OCO2 (stereo unspecified)	Mcl1 Noxa PPI 51
